Experimental data published in PubChem BioAssay AID1272365 (Small Molecule Screening Facility, UW Madison, 2018).
Where “and” joins values, the source holds several entries; their conditions need not be identical. Identical values can stand only once. The campaign covered roughly 430,000 compounds. About 2,600 (0.6%) were called active. No stated cut-off is given here; in the data, active means inhibition mostly above about 37% (no sharp cut-off); inactive means mostly below about 20%. The list comes from a sample in which actives are over-represented; it also holds similar structures and randomly drawn compounds.

System: PriA–SSB C-terminal tail interaction (Klebsiella pneumoniae)
Assay: inhibitors of Klebsiella pneumoniae PriA binding to SSB C-terminal tail, primary screen, biochemical, AlphaScreen (AID 1272365);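 further: plate controls were negative control peptide for no effect and reference peptide for full effect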
Details: AlphaScreen SSBct-PriA binding, biotinylated peptide; at 33 µM, hits give high values

Structure (SMILES) | inhibition
COCCN1CCCc2ccc(NS(=O)(=O)CCc3ccccc3)cc21 | 34% (active)
CS(=O)(=O)N1CCN(C(=O)c2cnn3c2OCCC3)CC1 | 6% (inactive)
CS(=O)(=O)N1CCCC1C(=O)Nc1nc2c(F)cc(F)cc2s1 (stereo not given) | 5% (inactive)
O=C(Cc1csc(SCc2ccc(Cl)cc2)n1)Nc1ccc2c(c1)OCO2 | 1% (inactive)
O=[N+]([O-])c1cc(C(F)(F)F)ccc1NN=C1CCCC1 | 43.5% (active)
COc1ccc2oc(-c3csc(NC(=O)c4ccc(N5C(=O)CCC5=O)cc4)n3)cc2c1 | 6% (inactive)
Cc1cc(=O)n(C)c(=O)n1CCCNc1ccccc1 | -14.1% (inactive)
CC(C)n1cnc2c(NCc3ccccc3)cc(OCC3CCN(C)CC3)cc21 | 53.1% (active)
Clc1ccc(CN2CCCCCC2)cc1Cl | -4.06% (inactive)
COc1cn2c(cc1=O)C(=O)N(CCNC(=O)C1(c3ccc(Cl)cc3)CCCC1)CC2 | -13% (inactive) and -15% (inactive)
COc1ccc2nc(N=C(N)NC(=O)N3c4ccccc4Sc4ccccc43)nc(C)c2c1 | -5.89% (inactive)
Cc1cc(-c2csc(Nc3ccccn3)n2)c(C)o1 | 2% (inactive)
CN(C)C(CNC(=O)Nc1ccc2c(c1)OCO2)c1ccsc1 (stereo not given) | -7% (inactive)
CC(=NC1CCN(Cc2ccccc2)CC1)c1c(O)[nH]c(=O)[nH]c1=O | -3% (inactive)
CS(=O)(=O)c1ccc(-c2ccc(NS(=O)(=O)c3ccc4c(c3)CCCC4)cc2)nn1 | -11% (inactive)
Cc1c(CCOC(=O)CC23CC4CC(CC(C)(C4)C2)C3)sc[n+]1Cc1ccc([N+](=O)[O-])cc1 | 6.21% (inactive)
O=C(CSc1ccc(-c2ccccn2)nn1)Nc1ccccc1 | 90.4% (active)
CCC(C)c1ccccc1N1CC(C(=O)N2CCN(S(=O)(=O)c3ccc(F)cc3)CC2)CC1=O (stereo not given) | 44% (active)
CCOC(=O)CNC(=O)CSc1ccc2nnc(-c3cccnc3)n2n1 | 2.63% (inactive)
NS(=O)(=O)c1ccc(CNC(=O)c2ccc(Cl)cc2[N+](=O)[O-])cc1 | -24.6% (inactive)

Structure (SMILES) | inhibition
O=C(Cc1csc(NC(=O)c2ccccc2)n1)NCc1ccccn1 | 0% (inactive)
CCc1ccc(S(=O)(=O)N2CCOC(c3ccccc3)C2)s1 (stereo not given) | -11% (inactive)
CS(=O)(=O)c1ccccc1C(=O)N1CCN(c2ccccc2)CC1 | 0% (inactive)
COc1ccc(-c2cc(C3CCN(c4ncccc4[N+](=O)[O-])CC3)[nH]n2)cc1 | 47.3% (active)
Cc1ccc2nc3sc(Nc4ccc(C)c(Cl)c4)nn3c(=O)c2c1 | -4% (inactive)
CC(OC(=O)CN1C(=O)COc2ccccc21)C(=O)NCc1ccc(F)cc1 (stereo not given) | 4.53% (inactive)
CNC(=O)NC(=O)C(C)N1CCN(C/C=C/c2ccccc2)CC1 (stereo not given) | 7.15% (inactive)
Cc1ccc(NC(=O)C2CCCN2S(=O)(=O)c2cccc3cccnc23)c(C)c1 (stereo not given) | -5.79% (inactive)
NC(=NOC(=O)c1ccc(=O)n(Cc2ccccc2)c1)c1ccccn1 | 3.95% (inactive)
COc1ccc(N2CCN(c3ccc([N+](=O)[O-])nc3)CC2)cc1 | 3.99% (inactive)
Cc1cccc(CCNS(=O)(=O)c2ccc3c(c2)NC(=O)CO3)c1 | 1.31% (inactive)
O=[N+]([O-])c1ccc(N2CCCCC2)c2cccnc12 | 46.9% (inactive)
Cn1cccc1CN(Cc1cccs1)C(=O)c1ccccc1S(=O)(=O)C(F)F | 20% (inactive)
Cc1ccc2nc(C(=O)O)cc(Nc3ccc(C)c(C)c3)c2c1 | -5% (inactive)
Cc1nc2oc(-c3ccccc3)nc2cc1NC(=O)c1cc(=O)c2ccccc2o1 | -8% (inactive)
O=C(NCCn1nc(C(F)(F)F)c2c1CCCC2)c1c(F)cccc1Cl | -4% (inactive)
COc1ccc(CCS(=O)(=O)NCC(=O)N2CCOC(c3ccccc3)C2)cc1 (stereo not given) | 2% (inactive)
COCCn1c(SCc2nc(-c3ccc(F)cc3)no2)nc2ccsc2c1=O | -36% (inactive)
CCOc1cc(C=NNC(=O)c2cccc(S(=O)(=O)N3CCOCC3)c2)ccc1OCC(=O)N(C)C | -12.5% (inactive)
O=C(NCC1(c2ccsc2)CCCC1)Nc1cccs1 | 53% (active)

Structure (SMILES) | inhibition
N#CCCSc1ccccc1NC(=O)c1ccc([N+](=O)[O-])o1 | -9% (inactive)
O=C(C1CC=CCC1)N1CCCC(S(=O)(=O)c2ccc(F)cc2)C1 (stereo not given) | -14% (inactive)
COc1ccccc1-c1nnc2n1N=C(c1ccc(Br)cc1)CS2 | -20% (inactive)
CN1CCCc2cc(CCNC(=O)C(=O)Nc3ccc4c(c3)OCCO4)ccc21 | -11% (inactive)
CS(=O)(=O)N1CCC(CNC(=O)c2ccc(OC(F)(F)F)cc2)CC1 | -25% (inactive)
O=C(Cc1nnc(-c2ccc3ncccc3c2)o1)NCc1ccc(Cl)cc1 | 2% (inactive)
O=C(C1CC(=O)N(c2ccc(F)cc2)C1)N1CCN(c2ccccc2)CC1 (stereo not given) | -4.67% (inactive)
Cc1oc2cc(OCC(=O)c3ccc(F)cc3)ccc2c(=O)c1-c1ccccc1 | 7% (inactive)
O=S(=O)(Cc1ccccc1)NCC1CCN(c2cnccn2)CC1 | -1% (inactive)
CCC(=O)N1CCc2ccc(NC(=O)CCC3CCCC3)cc2C1 | -6% (inactive)
Cc1ccc(SCCC(=O)Nc2cccc(Cl)c2Cl)cc1 | -17% (inactive) and -19% (inactive)
CCOc1ccc(-c2ccc(=O)n(CCNC(=O)C3CC3)n2)cc1 | 6% (inactive)
Cc1noc(C)c1CC(=O)NCCn1cnc2ccsc2c1=O | -1% (inactive)
COc1cccc2cc(C(=O)C3=C(O)C(=O)N(CCN(C)C)[C@@H]3c3ccccc3F)oc12 | -20% (inactive)
O=C(c1ccccc1F)N1CCN(c2ccc(-c3cccnc3)nn2)CC1 | -8% (inactive) and -16% (inactive)
Cc1cc([N+](=O)[O-])c(NC2CCCCC2)c([N+](=O)[O-])c1 | 80.5% (active)
CC(=O)Nc1ccc(C=NNC(=O)c2cccc(S(=O)(=O)N3CCOCC3)c2)cc1 | -5.31% (inactive)
O=C(NCCCn1ccnc1)C(=O)NCC1OCCN1S(=O)(=O)c1cc(F)ccc1F (stereo not given) | 70.1% (active)
Cc1cnc(-c2ccccn2)nc1N | 151% (active)
O=C(NCc1cccnc1-c1cccs1)c1ccccn1 | -5% (inactive)
